Source: PubChem BioAssay (NCI)
The panel holds about 79,000 compounds, 15% with a hit somewhere; the sample as a whole holds those more often. A number with no mark means an inactive call. The source made the active and inactive calls. Cut-off read from the data, not from the text of the source: active = growth inhibition above about 70%; inactive = the rest.

Assays:
[1] = NCI Yeast Anticancer Drug Screen. Data for the rad50 strain (AID 155);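 note: 0% = growth of vehicle-only cultures of the same strain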; details: S. cerevisiae rad50 strain growth inhibition, active compounds read high
Summary of the method: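 Compounds were tested on a yeast strain with an engineered DNA damage repair alteration; the reported value is growth inhibition normalised to vehicle treatment.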

[2] = NCI Yeast Anticancer Drug Screen. Data for the mec2-1 strain (AID 157); details: S. cerevisiae mec2-1 strain, active compounds read high
Summary of the method: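 Yeast mec2-1 mutant treated with compound. Readout: growth inhibition vs vehicle controls.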

[3] = NCI Yeast Anticancer Drug Screen. Data for the sgs1 mgt1 strain (AID 161);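 note: 0% = growth of cultures given vehicle only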; details: S. cerevisiae sgs1 mgt1 strain, active compounds read high
Summary of the method: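 Read-out: growth inhibition vs vehicle controls. Cells: mutant yeast strain deficient in DNA damage repair.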

[4] = NCI Yeast Anticancer Drug Screen. Data for the cln2 rad14 strain (AID 165);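 note: 0% = growth equal to vehicle treated cultures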; details: S. cerevisiae cln2 rad14 strain, active compounds read high
Summary of the method: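 cln2 rad14 yeast strain; compound exposure; growth inhibition read vs vehicle controls.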

[5] = NCI Yeast Anticancer Drug Screen. Data for the bub3 strain (AID 167); details: S. cerevisiae bub3 mutant strain, active compounds read high
Summary of the method: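 Growth of a checkpoint-deficient yeast mutant is measured after compound exposure. Values represent inhibition relative to vehicle.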

[6] = NCI Yeast Anticancer Drug Screen. Data for the mlh1 rad18 strain (AID 175); details: S. cerevisiae mlh1 rad18 strain growth inhibition, active compounds read high
Summary of the method: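 Yeast w/ defined DNA-repair lesions; compound exposure; growth vs vehicle controls → % inhibition.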

[7] = at 5.0 µM (retest, dose inferred, filed as 0.5)
[8] = at 50.0 µM (retest, dose inferred, filed as 5.0)

Row | Structure (SMILES) | growth inhibition [1, 7] | growth inhibition [1, 8] | growth inhibition ([1]; at 50.0 µM) | growth inhibition [2, 7] | growth inhibition [2, 8] | growth inhibition ([2]; at 50.0 µM) | growth inhibition [3, 7] | growth inhibition [3, 8] | growth inhibition ([3]; at 50.0 µM) | growth inhibition [4, 7] | growth inhibition [4, 8] | growth inhibition ([4]; at 50.0 µM) | growth inhibition [5, 7] | growth inhibition [5, 8] | growth inhibition ([5]; at 50.0 µM) | growth inhibition [6, 7] | growth inhibition [6, 8] | growth inhibition ([6]; at 50.0 µM)
1 | CCOP(=O)(N=Nc1cccnc1)OCC | -2% | -17% | 14% | 2% | -10% | 6.35% | -1% | -11% | 5.05% | 1% | -17% | 59.8% | 1% | -3% | 20.1% | 2% | -17% | 39.1%
2 | C1CN1[PH+](N1CC1)N1CC1.C1CN1[PH+](N1CC1)N1CC1.[I][Pt][I] | 2% | 20% | 66.5% | 0% | 20% | 14.8% | 2% | 30% | 59.8% | 1% | 14% | 21.8% | 2% | 21% | 22.7% | 5% | 44% | 73.8% (active)
3 | CC(=O)c1cc2c(cc1O)C(C)(C)CCC2(C)C | 3% | 3% | 97.8% (active) | 1% | 0% | 98.7% (active) | 2% | 1% | 47.7% | 0% | 0% | 95.6% (active) | 3% | 7% | 95% (active) | -2% | -5% | 98.8% (active)
4 | Oc1c(Cl)cc(Cl)c2ccccc12.[Cu+2] | -5% | 91% (active) | 99.3% (active) | -34% | 77% (active) | 99.1% (active) | -5% | 91% (active) | 99.2% (active) | -1% | 32% | 98.7% (active) | -2% | 93% (active) | 99.5% (active) | 0% | 93% (active) | 99.2% (active)
5 | [C-]#[O+].[C-]#[O+].[Mo].c1ccc([PH+](CC[PH+](c2ccccc2)c2ccccc2)c2ccccc2)cc1.c1ccc([PH+](CC[PH+](c2ccccc2)c2ccccc2)c2ccccc2)cc1 | 0% | 65% | 2% | 2% | 52% | 59.3% | -1% | 41% | 1.3% | -2% | 71% (active) | 2.55% | 0% | 76% (active) | -1.85% | 4% | 80% (active) | -0.8%
6 | CC(C)C1(NC(=O)C2CC3c4cccc5[nH]cc(c45)CC3N(C)C2)OC2(O)C3CCCN3C(=O)C(Cc3ccccc3)N2C1=O (configuration not stated) | -26% | 94% (active) | 86.2% (active) | -2% | 96% (active) | 90.8% (active) | -10% | 92% (active) | 86.7% (active) | 1% | 96% (active) | 84.3% (active) | 30% | 96% (active) | 86.3% (active) | 4% | 97% (active) | 83.4% (active)
7 | COC1CCCC2OC3(OC)C(OC)CCCC3OC12OC (configuration not stated) | 3% | -4% | 12.2% | -1% | -3% | 14.7% | 2% | -2% | 10.2% | 5% | -39% | 40.9% | 3% | 9% | 27.2% | -1% | -11% | 7.85%
8 | CCSc1nc(=[N+]2CCCC2)ss1 | 33% | 99% (active) | 98.5% (active) | 25% | 100% (active) | 97.5% (active) | 36% | 99% (active) | 98.8% (active) | 29% | 100% (active) | 81.7% (active) | 17% | 100% (active) | 89.3% (active) | 44% | 99% (active) | 97% (active)
9 | Cc1c(=O)n(O)c2ccccc2[n+]1[O-] | 4% | 21% | 4.05% | 4% | 31% | 0.75% | 4% | 24% | 7.3% | 4% | 14% | 32.5% | 1% | 16% | 12.6% | 5% | 51% | 16.5%
10 | ClCCN1CCOCC1 | 95% (active) | 97% (active) | 98% (active) | 94% (active) | 99% (active) | 98.8% (active) | 89% (active) | 98% (active) | 98.3% (active) | 71% (active) | 98% (active) | 95.8% (active) | 34% | 98% (active) | 98.1% (active) | 91% (active) | 98% (active) | 98.8% (active)
11 | COc1ccc([As]=[As]c2ccc(OC)c(I)c2)cc1I (configuration not stated) | 98% (active) | 99% (active) | 99.7% (active) | 100% (active) | 100% (active) | 99.8% (active) | 99% (active) | 100% (active) | 99.8% (active) | 98% (active) | 98% (active) | 99.8% (active) | 99% (active) | 99% (active) | 99.6% (active) | 99% (active) | 99% (active) | 99.7% (active)
12 | O=[N+]([O-])C=C([SH2+])[SH2+].O=[N+]([O-])C=C([SH2+])[SH2+].[Ni+2].c1ccc(C[P+](c2ccccc2)(c2ccccc2)c2ccccc2)cc1 | 3% | 44% | 93.5% (active) | 7% | 72% (active) | 97.7% (active) | 5% | 52% | 96.7% (active) | -7% | 19% | 87.8% (active) | -1% | 47% | 96.2% (active) | 26% | 83% (active) | 93.3% (active)
13 | CC[PH+](CC)CC[S-].CC[PH+](CC)CC[S-].[Au+].[Au+] | 5% | 13% | 46.4% | 14% | 18% | -0.55% | 12% | 23% | 11.2% | 4% | 6% | -12.4% | 14% | 7% | 8.1% | 55% | 15% | -35.8%
14 | NCCNCCN1CC1 | -2% | 0% | 64.9% | 1% | 1% | 0.35% | 1% | -1% | 39.9% | -2% | -3% | 19.1% | -1% | -6% | 33% | -1% | -1% | 40%
15 | Cc1cc(N(CCCl)CCCl)ccc1C=Nc1ccc(-c2csc(Cc3ccccc3)n2)c(Cl)c1 | 5% | 89% (active) | 92.7% (active) | -7% | 96% (active) | 94.5% (active) | 2% | 97% (active) | 94.2% (active) | -18% | 91% (active) | 91.1% (active) | 6% | 94% (active) | 89.2% (active) | -17% | 94% (active) | 93.7% (active)
16 | CCCCCCCCCCCCCCCC[N+](C)(C)CCOS(C)(=O)=O | 99% (active) | 98% (active) | 91.2% (active) | 99% (active) | 99% (active) | 90.4% (active) | 99% (active) | 99% (active) | 90.3% (active) | 93% (active) | 99% (active) | 86.5% (active) | 99% (active) | 99% (active) | 92.4% (active) | 98% (active) | 98% (active) | 92.3% (active)
17 | O=C(O)C(CSC(c1ccccc1)c1ccccc1)NC(=O)C(c1ccccc1)c1ccccc1 (configuration not stated) | 6% | 86% (active) | 52.5% | 11% | 89% (active) | 83.3% (active) | 11% | 86% (active) | 69.8% | 15% | 84% (active) | 96.2% (active) | 8% | 64% | 85.7% (active) | 9% | 88% (active) | 97.1% (active)
18 | O=C(CBr)Nc1ccc(Cl)cc1 | 99% (active) | 99% (active) | 98.8% (active) | 99% (active) | 99% (active) | 99.3% (active) | 99% (active) | 99% (active) | 99.6% (active) | 98% (active) | 99% (active) | 98.7% (active) | 98% (active) | 99% (active) | 99.4% (active) | 98% (active) | 98% (active) | 99.2% (active)
19 | CC(=O)OCC12CCC(C)=CC1OC1C(O)C(OC(C)=O)C2(C)C12CO2 (configuration not stated) | 99% (active) | 99% (active) | 92.7% (active) | 98% (active) | 100% (active) | 94.5% (active) | 98% (active) | 99% (active) | 93.7% (active) | 99% (active) | 99% (active) | 92.8% (active) | 97% (active) | 99% (active) | 92.8% (active) | 99% (active) | 99% (active) | 92.5% (active)
